Only a selection was taken, and the strongest signals are over-represented in it overall.
Assays:
Test in all cases: glycan array binding signal (z-score within array); higher = stronger binding
Settings in all cases: glycan notation: IUPAC condensed, linker removed
Fuc(a1-2)Gal(b1-4)Glc = molecular target: Fuc(a1-2)Gal(b1-4)Glc
Procedure, shortened: (§1)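 Columns mapping to the same glycan were averaged after glycan names were converted to IUPAC-condensed notation. The data come from 3228 arrays in the Consortium for Functional Glycomics database, limited to those with an available protein sequence. Binding is reported as a within-array Z-score averaged across arrays of one protein sequence and across linkers.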

Fuc(a1-2)Gal(b1-4)GlcNAc = molecular target: Fuc(a1-2)Gal(b1-4)GlcNAc
Procedure, shortened: as §1

[1] = molecular target: Fuc(a1-2)Gal(b1-4)GlcNAc(b1-3)GalNAc
Procedure, shortened: as §1

[2] = molecular target: Fuc(a1-2)Gal(b1-4)GlcNAc(b1-3)[Fuc(a1-3)[Gal(b1-4)]GlcNAc(b1-6)]Gal(b1-4)Glc
Procedure, shortened: as §1

[3] = molecular target: Fuc(a1-2)Gal(b1-4)[Fuc(a1-3)]GlcNAc(b1-2)[Fuc(a1-2)Gal(b1-4)[Fuc(a1-3)]GlcNAc(b1-4)]Man(a1-3)[Fuc(a1-2)Gal(b1-4)[Fuc(a1-3)]GlcNAc(b1-2)Man(a1-6)]Man(b1-4)GlcNAc(b1-4)GlcNAc
Procedure, shortened: as §1

[4] = molecular target: Fuc(a1-2)Gal(b1-4)[Fuc(a1-3)]GlcNAc(b1-3)Gal(b1-4)[Fuc(a1-3)]GlcNAc(b1-3)Gal(b1-4)[Fuc(a1-3)]GlcNAc
Procedure, shortened: as §1

[5] = molecular target: Fuc(a1-2)[Gal(a1-3)]Gal(b1-3)GlcNAc(b1-6)GalNAc
Procedure, shortened: as §1

[6] = molecular target: Fuc(a1-2)[Gal(a1-3)]Gal(b1-4)GlcNAc(b1-3)[Fuc(a1-2)[Gal(a1-3)]Gal(b1-4)GlcNAc(b1-6)]GalNAc
Procedure, shortened: as §1

[7] = molecular target: Fuc(a1-2)[GalNAc(a1-3)]Gal(b1-3)GlcNAc
Procedure, shortened: as §1

[8] = molecular target: Fuc(a1-2)[GalNAc(a1-3)]Gal(b1-4)GlcNAc(b1-2)Man
Procedure, shortened: as §1

[9] = molecular target: Fuc(a1-2)[GalNAc(a1-3)]Gal(b1-4)[Fuc(a1-3)]GlcNAc(b1-3)GalNAc
Procedure, shortened: as §1

[10] = molecular target: Fuc(a1-3)[Gal(b1-4)]Glc6S
Procedure, shortened: as §1

[11] = molecular target: Fuc(a1-3)[Gal(b1-4)]GlcNAc(b1-2)Man
Procedure, shortened: as §1

Fuc(a1-4)GlcNAc = molecular target: Fuc(a1-4)GlcNAc
Procedure, shortened: as §1

Gal(a1-3)Gal(b1-3)GlcNAc = molecular target: Gal(a1-3)Gal(b1-3)GlcNAc
Procedure, shortened: as §1

[12] = molecular target: Gal(b1-4)GlcNAc(b1-2)Man(a1-6)Man(b1-4)GlcNAc(b1-4)GlcNAc
Procedure, shortened: as §1

[13] = molecular target: Gal(b1-4)GlcNAc(b1-3)Gal(b1-4)GlcNAc(b1-3)[Gal(b1-4)GlcNAc(b1-3)Gal(b1-4)GlcNAc(b1-6)]GalNAc
Procedure, shortened: as §1

GalNAc(a1-3)GalNAc = molecular target: GalNAc(a1-3)GalNAc
Procedure, shortened: as §1

GalNAc(b1-4)GlcNAc = molecular target: GalNAc(b1-4)GlcNAc
Procedure, shortened: as §1

[14] = molecular target: GalNAc(b1-4)GlcNAc(b1-2)Man
Procedure, shortened: as §1

GalNAc(b1-4)GlcNAc6S = molecular target: GalNAc(b1-4)GlcNAc6S
Procedure, shortened: as §1

GalNAc3S(b1-4)GlcNAc3S = molecular target: GalNAc3S(b1-4)GlcNAc3S
Procedure, shortened: as §1

Glc(b1-4)Glc = molecular target: Glc(b1-4)Glc
Procedure, shortened: as §1

GlcA(b1-6)Gal = molecular target: GlcA(b1-6)Gal
Procedure, shortened: as §1

[15] = molecular target: GlcNAc(b1-3)Gal(b1-4)GlcNAc(b1-3)Gal(b1-4)GlcNAc(b1-2)[GlcNAc(b1-3)Gal(b1-4)GlcNAc(b1-3)Gal(b1-4)GlcNAc(b1-6)]Man(a1-6)[GlcNAc(b1-3)Gal(b1-4)GlcNAc(b1-3)Gal(b1-4)GlcNAc(b1-2)Man(a1-3)]Man(b1-4)GlcNAc(b1-4)[Fuc(a1-6)]GlcNAc
Procedure, shortened: as §1

[16] = molecular target: GlcNAc(b1-3)Gal(b1-4)GlcNAc(b1-3)Gal(b1-4)GlcNAc(b1-3)Gal(b1-4)GlcNAc(b1-2)[GlcNAc(b1-3)Gal(b1-4)GlcNAc(b1-3)Gal(b1-4)GlcNAc(b1-3)Gal(b1-4)GlcNAc(b1-6)]Man(a1-6)[GlcNAc(b1-3)Gal(b1-4)GlcNAc(b1-3)Gal(b1-4)GlcNAc(b1-3)Gal(b1-4)GlcNAc(b1-2)Man(a1-3)]Man(b1-4)GlcNAc(b1-4)[Fuc(a1-6)]GlcNAc
Procedure, shortened: as §1

[17] = molecular target: GlcNAc(b1-3)Gal(b1-4)GlcNAc(b1-3)GalNAc
Procedure, shortened: as §1

[18] = molecular target: GlcNAc(b1-3)[GlcNAc(b1-4)][GlcNAc(b1-6)]GlcNAc
Procedure, shortened: as §1

[19] = molecular target: GlcNAc(b1-6)Gal(b1-4)GlcNAc
Procedure, shortened: as §1

[20] = molecular target: Man(a1-3)[Man(a1-6)]Man(b1-4)GlcNAc(b1-4)[Fuc(a1-6)]GlcNAc
Procedure, shortened: as §1

[21] = molecular target: Neu5Ac(a2-3)Gal(b1-3)GalNAc(b1-4)[Neu5Ac(a2-8)Neu5Ac(a2-3)]Gal(b1-4)Glc
Procedure, shortened: as §1

[22] = molecular target: Neu5Ac(a2-3)Gal(b1-4)GlcNAc(b1-2)[Neu5Ac(a2-3)Gal(b1-4)GlcNAc(b1-4)]Man(a1-3)[GlcNAc(b1-4)][Neu5Ac(a2-3)Gal(b1-4)GlcNAc(b1-4)Man(a1-6)]Man(b1-4)GlcNAc(b1-4)GlcNAc
Procedure, shortened: as §1

[23] = molecular target: Neu5Ac(a2-3)Gal(b1-4)[Fuc(a1-3)]GlcNAc
Procedure, shortened: as §1

[24] = molecular target: Neu5Ac(a2-3)Gal(b1-4)[Fuc(a1-3)]GlcNAc6S
Procedure, shortened: as §1

[25] = molecular target: Neu5Ac(a2-6)Gal(b1-4)GlcNAc(b1-2)Man(a1-3)[Neu5Ac(a2-6)Gal(b1-4)GlcNAc(b1-2)Man(a1-6)]Man(b1-4)GlcNAc(b1-4)[Fuc(a1-6)]GlcNAc
Procedure, shortened: as §1

[26] = molecular target: Neu5Ac(a2-6)Gal(b1-4)GlcNAc(b1-2)Man(a1-6)[Gal(b1-4)GlcNAc(b1-2)Man(a1-3)]Man(b1-4)GlcNAc(b1-4)GlcNAc
Procedure, shortened: as §1

[27] = molecular target: Neu5Ac(a2-6)Gal(b1-4)GlcNAc(b1-3)Gal(b1-4)GlcNAc(b1-3)GalNAc
Procedure, shortened: as §1

[28] = molecular target: Neu5Ac(a2-8)Neu5Ac(a2-3)Gal(b1-3)GalNAc(b1-4)[Neu5Ac(a2-3)]Gal(b1-4)Glc
Procedure, shortened: as §1

[29] = molecular target: Neu5Ac(a2-8)Neu5Ac(a2-3)[Gal(b1-3)GalNAc(b1-4)]Gal(b1-4)Glc
Procedure, shortened: as §1

Neu5Ac(b2-6)GalNAc = molecular target: Neu5Ac(b2-6)GalNAc
Procedure, shortened: as §1

[30] = molecular target: Neu5Ac9Ac(a2-3)Gal(b1-3)GlcNAc
Procedure, shortened: as §1

[31] = molecular target: Neu5Gc(a2-3)Gal(b1-4)GlcNAc(b1-3)Gal(b1-4)GlcNAc(b1-2)Man(a1-3)[Neu5Gc(a2-3)Gal(b1-4)GlcNAc(b1-3)Gal(b1-4)GlcNAc(b1-2)Man(a1-6)]Man(b1-4)GlcNAc(b1-4)GlcNAc
Procedure, shortened: as §1

[32] = molecular target: Neu5Gc(a2-6)Gal(b1-4)GlcNAc
Procedure, shortened: as §1

B1: SP16663B-bot-321-25-321 (Bacteroides ovatus) (protein)
chain: DDDDEVTMNSKFYLSTKVFPVDSYEASLSVILKDNSVVVNELQPNYRFVACATERLSKDVKITADSDDNLVSAYNKANDTEYNILPAENYSFTNKTVTIENGESVSGDSIKIELLNVGSLTTEGGYLLPVTISSIEGNNLDALSSNRGVVYLKIQNIHVNVESGQPAEGTLIADRSGWTVKVAPTTRGDAKNLIDGTNSDVARDGGAEYWLTVDIGKVQTLTGIRNKCYASSYSPTAVEVFTSSDGAKWKSIGAVTISKSGTQYIKFSKAVETRYLKYYVKQGPNTVSLTEFDLYAK
glycan array binding signal (z-score) (Fuc(a1-2)Gal(b1-4)Glc): -0.653
glycan array binding signal (z-score) (Fuc(a1-2)Gal(b1-4)GlcNAc): -0.156
glycan array binding signal (z-score) [1]: -0.106
glycan array binding signal (z-score) [2]: -0.632
glycan array binding signal (z-score) [3]: -0.394
glycan array binding signal (z-score) [4]: -0.007
glycan array binding signal (z-score) [5]: -0.437
glycan array binding signal (z-score) [6]: 1.9
glycan array binding signal (z-score) [7]: 0.071
glycan array binding signal (z-score) [8]: 1.04
glycan array binding signal (z-score) [9]: 0.604
glycan array binding signal (z-score) [10]: 1.36
glycan array binding signal (z-score) [11]: 0.558
glycan array binding signal (z-score) (Fuc(a1-4)GlcNAc): 21.5
glycan array binding signal (z-score) (Gal(a1-3)Gal(b1-3)GlcNAc): 0.607
glycan array binding signal (z-score) [12]: -0.62
glycan array binding signal (z-score) [13]: 1.04
glycan array binding signal (z-score) (GalNAc(a1-3)GalNAc): -0.141
glycan array binding signal (z-score) (GalNAc(b1-4)GlcNAc): 1.29
glycan array binding signal (z-score) [14]: 1.72
glycan array binding signal (z-score) (GalNAc(b1-4)GlcNAc6S): -0.779
glycan array binding signal (z-score) (GalNAc3S(b1-4)GlcNAc3S): -0.087
glycan array binding signal (z-score) (Glc(b1-4)Glc): 0.122
glycan array binding signal (z-score) (GlcA(b1-6)Gal): 0.013
glycan array binding signal (z-score) [15]: 2.65
glycan array binding signal (z-score) [16]: 1.28
glycan array binding signal (z-score) [17]: -0.536
glycan array binding signal (z-score) [18]: -0.112
glycan array binding signal (z-score) [19]: 1.33
glycan array binding signal (z-score) [20]: 0.967
glycan array binding signal (z-score) [21]: 0.469
glycan array binding signal (z-score) [22]: -0.146
glycan array binding signal (z-score) [23]: -0.258
glycan array binding signal (z-score) [24]: -0.406
glycan array binding signal (z-score) [25]: 0.583
glycan array binding signal (z-score) [26]: -0.492
glycan array binding signal (z-score) [27]: -0.34
glycan array binding signal (z-score) [28]: -0.244
glycan array binding signal (z-score) [29]: 0.154
glycan array binding signal (z-score) (Neu5Ac(b2-6)GalNAc): -0.878
glycan array binding signal (z-score) [30]: 0.033
glycan array binding signal (z-score) [31]: -0.142
glycan array binding signal (z-score) [32]: 0.696

— the supplement of paper PMC8728848
